PAFAH2 FP inh: PAFAH2 enzyme inhibitors, primary screen, biochemical, fluorescence polarization, human; Platelet-activating factor acetylhydrolase 2, cytoplasmic (Homo sapiens), Q99487; recombinant PAFAH2, FP-rhodamine activity probe; inhibition, % at 3.39 µM; hit rate 0.99% among 340,000; AID 492956, 2010;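 active = inhibition above the mean over all tested compounds plus 3 SD, cut at about 30% in these data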;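 also: inhibitors block probe labeling of enzyme so polarization drops; 0% = enzyme with DMSO and 100% = wells lacking PAFAH2 protein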
PAFAH1B2 inh: PAFAH1B2 enzyme inhibitors, primary screen, biochemical, fluorescence polarization, human; hit rate 1.2% among 340,000; recombinant PAFAH1B2, FP-rhodamine activity probe; inhibition, % at 3.39 µM; Platelet-activating factor acetylhydrolase IB subunit alpha2 (Homo sapiens), P68402;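 active = inhibition above the mean of all tested compounds plus 3 SD, cut at about 24% in these data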;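 also: 0% = enzyme with DMSO and 100% = wells lacking PAFAH1B2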
pPAFAH inh: pPAFAH enzyme inhibitors, primary screen, biochemical, fluorescence polarization, human; Platelet-activating factor acetylhydrolase (Homo sapiens), Q13093; recombinant pPAFAH, FP-rhodamine probe fluorescence polarization; inhibition, % at 3.39 µM; hit rate 1.5% among 330,000; AID 463082, 2010;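 active = inhibition above the mean inhibition across the screen plus 3 SD, cut at about 25% in these data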;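 also: inhibitors block binding of the rhodamine activity-based probe so polarization drops; 0% = enzyme with DMSO and 100% = wells lacking pPAFAH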
Target sequence (Q13093 whole entry, looked up): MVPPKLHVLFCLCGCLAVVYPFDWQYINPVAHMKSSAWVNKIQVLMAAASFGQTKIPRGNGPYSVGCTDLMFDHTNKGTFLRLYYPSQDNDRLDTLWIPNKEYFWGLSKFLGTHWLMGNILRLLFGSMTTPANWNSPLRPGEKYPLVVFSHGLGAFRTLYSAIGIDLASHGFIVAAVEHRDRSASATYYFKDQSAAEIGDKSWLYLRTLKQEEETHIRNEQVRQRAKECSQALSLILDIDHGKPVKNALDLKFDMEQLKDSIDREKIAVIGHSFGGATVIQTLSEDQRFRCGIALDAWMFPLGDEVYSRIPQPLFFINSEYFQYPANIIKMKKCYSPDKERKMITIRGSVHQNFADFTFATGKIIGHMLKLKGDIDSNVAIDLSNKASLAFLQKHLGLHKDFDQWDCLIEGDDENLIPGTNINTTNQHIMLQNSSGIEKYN
Fh CTSL1 inh: Fasciola hepatica cathepsin L1 inhibitors, primary screen, counter-screen for PFM18AAP inhibitor project, biochemical, QFRET, fluorogenic peptide substrate; hit rate 0.49% among 300,000; recombinant F. hepatica cathepsin L1, Z-Leu-Arg-MCA fluorescence; inhibition, % at 5.96 µM;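 active = inhibition above the mean of all tested compounds plus 3 SD, set per screening campaign, cut at about 17% in these data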;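 also: 0% = plate median of test compound wells and 100% = 1 µM Z-Phe-Ala-diazomethylketone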
PP5 primary: PP5 phosphatase inhibitors, primary screen, biochemical, fluorescence; hit rate 0.18% among 320,000; AID 1987, 2009; inhibition, % at 6.7 µM; purified PP5c, OMFP substrate fluorescence; Serine/threonine-protein phosphatase 5 (Homo sapiens), P53041;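 active = inhibition above the campaign's mean inhibition across all tested compounds plus 3 SD, cut at about 9.5% in these data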;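 also: 0% = DMSO only and 100% = 100 µM cantharidin control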
PAFAH1B3 FP inh: PAFAH1B3 enzyme inhibitors, primary screen, biochemical, fluorescence polarization, human; recombinant PAFAH1B3, FP-rhodamine probe; inhibition, % at 3.39 µM; hit rate 0.28% among 340,000;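 active = inhibition above the screen-wide average of all tested compounds plus 3 SD, cut at about 25% in these data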;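 also: 0% = enzyme with DMSO only and 100% = wells lacking PAFAH1B3 protein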
PAFAH2 confirm: PAFAH2 enzyme inhibitors, confirmation, biochemical, fluorescence polarization, human | shares compounds with PAFAH2 FP inh | recombinant PAFAH2, FP-rhodamine activity probe | inhibition, % at 3.39 µM | hit rate 65% among 2,300;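 active = mean inhibition over three repeats above a set limit taken from the earlier primary screen, cut at about 30% in these data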;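 also: inhibitor blocks binding of rhodamine activity probe so polarization falls; 0% = enzyme with DMSO and 100% = wells lacking PAFAH2 protein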
An asterisk follows results filed as active; x = not tested or not shown. Shown are actives, neighbours in structure and some others; about 3% of the full set was active somewhere.

SMILES	PAFAH2 FP inh	PAFAH1B2 inh	pPAFAH inh	Fh CTSL1 inh	PP5 primary	PAFAH1B3 FP inh	PAFAH2 confirm
O=C1C(c2ccccc2)C2C=CC(C2)N1O (configuration not stated)	-1	8	x	x	x	-1	x
Cc1nc(S/C(=C/c2ccc(-c3cccc(Cl)c3)o2)C(=O)O)n[nH]1	46*	21	6	3	0	6	32*
CC(=O)c1c(C)[nH]c(C(=O)OCc2csc(CC(=O)Nc3ccccc3C)n2)c1C	3	1	-5	x	x	6	x
Cc1cccc(C(=O)OCC(=O)NC23CC4CC(CC(C4)C2)C3)c1O	59*	11	5	x	x	-4	46*
O=C(NN1CCOCC1)c1ccccc1NS(=O)(=O)c1ccc(F)cc1F	70*	3	0	x	x	3	78*
O=C(COC(=O)c1ccc(O)cc1)Nc1ncc(Cl)cc1Cl	38*	2	8	-20	-1	-1	29
Cc1ccc(NC(=O)COC(=O)c2ccccc2F)cc1S(=O)(=O)N1CCCCC1	67*	1	x	x	x	-1	59*
Fc1ccc(-c2nn(-c3ccccc3)cc2CNCc2ccccc2)cc1	x	x	1	-1	3	x	x
CN1CCN(C(CNC(=O)C(=O)Nc2ccc3c(c2)OCCO3)c2ccc(F)cc2)CC1 (configuration not stated)	0	6	3	1	2	9	x
COc1cccc(-c2nc3ccc(O)cc3c(=O)o2)c1	72*	5	-4	-3	1	0	52*
O=C(COC(=O)Cc1ccc(Cl)cc1)NCc1cccs1	7	17	12	x	x	11	x
COC(=O)N/N=C/c1cc(Br)ccc1O	6	3	4	-1	-2	3	x
CS(=O)(=O)c1ccc(Cl)c(NC(=O)COC(=O)c2cccc(C#N)c2)c1	1	7	0	-1	0	8	x
Cc1cc(NC(=O)COC(=O)c2ccc(C)c(C)c2)no1	52*	-1	4	x	x	4	34*
O=C(COC(=O)c1cccc(S(=O)(=O)N2CCCC2)c1)Nc1ccccc1	72*	5	8	-10	0	8	76*
COc1cccc(C(=O)OCC(=O)Nc2cc(C)on2)c1OC	74*	2	8	x	x	7	52*
Cc1sc2nc(-c3cccs3)oc(=O)c2c1C	63*	-3	-3	6	0	-2	67*
CC(NC(=O)COC(=O)C1CC1C)c1ccccc1 (configuration not stated)	33*	-3	4	x	x	11	30*
Cc1ccccc1NC(=O)C1Cc2ccccc2C(=O)O1 (configuration not stated)	36*	4	11	0	3	13	30*
CCOc1ccc(NC(=O)CN(C)C(=O)c2cc(C3CC3)nn2-c2ccccc2)cc1OCC	2	-2	x	x	x	3	x
Cc1ccccc1NC(=O)COC(=O)c1cccc(S(=O)(=O)N2CCCCC2)c1	45*	2	8	x	-3	8	28
CCN(CC)CCNC(=O)C(=O)Nc1cc2c3c(c1)CCC(=O)N3CCC2	-1	1	1	5	0	1	x
O=C(COC(=O)c1ccc2c(c1[N+](=O)[O-])C(=O)c1ccccc1C2=O)NC1CC1	36*	12	-4	21*	-3	18	24
CCCCNC(=O)COC(=O)c1ccccc1F	46*	7	12	-4	0	0	40*
O=C(NCCc1ccccc1Cl)C1CCC(=O)N(CC2CCCCC2)C1 (configuration not stated)	8	-2	-2	1	2	5	x
SMILES	PAFAH2 FP inh	PAFAH1B2 inh	pPAFAH inh	Fh CTSL1 inh	PP5 primary	PAFAH1B3 FP inh	PAFAH2 confirm
CC1=NN(c2ccccc2)C(=O)/C1=C\c1ccc(Br)s1	33*	6	4	-4	2	13	11
NC(=O)Nc1ccc(C(=O)OCC(=O)Nc2ccc(Cl)cn2)cc1	82*	5	9	-4	0	5	72*
CC(Oc1ccccc1C(N)=O)C(=O)Nc1ccc(S(=O)(=O)N2CCCC2)cc1 (configuration not stated)	4	3	1	-2	0	13	x
COC(=O)[C@@]12CCCN1[C@H](c1ccc(-c3ccccc3)cc1)[C@@H]1C(=O)N(C)C(=O)[C@@H]12	0	2	9	-3	4	6	x
CCOc1ccc(NC(=O)COC(=O)c2cc(C)oc2C)cc1	57*	1	0	x	x	6	53*
COc1ccccc1N1CCN(C(=O)c2cc3cc(F)ccc3[nH]2)CC1	3	0	1	-4	1	-4	x
CC(NC(=O)COC(=O)C1CCCCC1)c1ccccc1 (configuration not stated)	36*	8	8	x	x	9	22
Cc1cccc(C(=O)O/N=C(\N)c2ccccn2)c1	15	-2	3	-5	2	1	x
N#Cc1ccc(CSc2nc(N)cc(=O)[nH]2)cc1	0	19	4	4	-1	6	x
CC(=O)c1cc2c(cc1F)C(C)(C)CCC2(C)C	-13	0	x	x	x	2	x
COc1ccc(S(=O)(=O)NC(C(=O)OCC(=O)Nc2ccc(N3CCOCC3)cc2)C(C)C)cc1 (configuration not stated)	2	1	x	x	x	2	x
CSCCC(NS(=O)(=O)c1ccccc1)C(=O)OCc1cc(=O)oc2cc(O)ccc12 (configuration not stated)	9	13	4	-9	2	2	x
CC1CCCC(NC(=O)COC(=O)c2ccc3ncsc3c2)C1C (configuration not stated)	85*	4	-4	x	3	3	76*
O=C(O)CNC(=O)CC1S/C(=N/N=C2\CSC(=O)N2)NC1=O (configuration not stated)	3	0	8	1	1	10	x
Cc1ccc2c3c(cccc13)-c1ccccc1C2=O	-10	1	2	1	2	8	x
CCC(=O)Nc1nc(C)c(-c2csc(Nc3cccc(C(=O)O)c3)n2)s1	-3	3	17	7	0	9	x
CCCCNC(=O)c1ccccc1NC(=O)c1ccc2c(c1)OCO2	47*	4	-5	-3	4	8	38*
COc1cc(OC)cc(C(=O)NCC(=O)OC2CCCCC2=O)c1 (configuration not stated)	-4	5	2	x	1	4	x
